Test results: article PMC12548414
Hit rate of the full screen: of about 1,600 compounds, about 20 (1%) showed an effect of 50% or more. The entries come from a sample that favours strong results as a whole.

test system: T1, E. coli pLC1021 (luc-trpAt trans-translation reporter); set-up: species or system Escherichia coli pLC1021; luc-trpAt non-stop luciferase reporter; luminescence rises when trans-translation is inhibited; normalized to KKL-35 and DMSO; details: reporter signal, KKL-35 = 100%; rise means trans-translation inhibition; 2 h, 20 µM
T1 construct: pLC1021 luc-trpAt reporter strain
Procedure, shortened: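 Luminescence (560 nm, 10 min after Bright-Glo) reports luciferase that escapes trans-translation tagging, measured after 2 h room-temperature treatment with 20 µM compound. Each plate was scaled between DMSO (negative) and 20 µM KKL-35 (positive) controls. Compounds scoring one standard deviation above the median counted as positive; at least two biological repeats.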

| Structure (SMILES) | % activation [%] |
| --- | --- |
| NC1CCc2nc(-c3cccnc3)nc(Nc3ccc(C(F)(F)F)cc3)c2C1 (stereo not shown) [KKL-0526] | 137 |
| CCN1CCN(c2cc3c(cc2F)c(=O)c(C(=O)O)cn3C2CC2)CC1 [KKL-0903] | 6 |
| CC(C)(C)c1cc(Cl)c(O)c(NC(=S)NC(=O)c2cccc3ccccc23)c1 [KKL-0905] | 0 |
| N#Cc1cccc(-c2ccc(NCC3CCC(CN(C(=O)O)c4cccnn4)CC3)nc2)c1 (stereo not shown) [KKL-1855] | 0 |
| Cc1cc(C)c(-n2cccn2)c(CN(CCCn2ccnc2)Cc2ccc(F)cc2)c1 [KKL-1032] | 8 |
| COC(=O)[C@@H]1Cc2c([nH]c3ccccc23)[C@H]2C[C@@H](NC(C)C)C[C@@H](c3cccc(Cl)c3)N21 [KKL-1594] | 1 |
| Clc1ccc(OCCCCCn2ccnc2)c(Cl)c1 [KKL-0421] | 0 |
| Fc1ccc(Nc2nc(-c3ccccn3)cs2)cc1 [KKL-0715] | 18 |
| COc1ccccc1N1C(=O)c2cccc3cc([N+](=O)[O-])cc(c23)C1=O [KKL-1508] | 0 |
| CC(C)(C)c1ccc(C(=O)NC(=S)N2CCCC2)cc1 [KKL-1436] | 12 |
| O=C(CN1CCN(Cc2ccccc2)CC1)Nc1ccc([N+](=O)[O-])cc1C(=O)c1ccccc1 [KKL-1480] | 0 |
| O=C(Nc1ccc(Cl)cc1)Nc1ccc(F)c(F)c1 [KKL-1350] | 0 |
| Cc1cc(Cl)ccc1NC(=O)CCc1ccc(S(=O)(=O)NC(C)C)cc1 [KKL-1581] | 0 |
| CCOC(=O)c1c(NC(=O)COc2ccc(C(C)C)cc2)sc2c1CCC2 [KKL-1530] | 0 |
| CCCc1ccc2oc(C(=O)NCCc3ccc(O)cc3)c(C)c2c1 [KKL-1185] | 2 |
| Cc1ccccc1OCCCON1C(=N)N=C(N)NC1(C)C [KKL-1698] | 11 |
| COc1ccc(CNCc2cn(-c3cccc(F)c3)nc2-c2ccc(C)o2)cc1 [KKL-0321] | 0 |
| Cc1nn(-c2ccc(F)cc2)c2nc(O)c(CNCc3ccccc3F)cc12 [KKL-0342] | 0 |
| OC(CN1CCC(O)(c2ccc(F)cc2)CC1)c1ccc(-c2ccccc2)cc1 (stereo not shown) [KKL-0933] | 0 |
| COC(=O)COc1ccc(NC(=O)c2ccccc2I)cc1 [KKL-1569] | 0 |
| COc1ccc(-c2cncc(-c3cc(N4CCN(CCO)CC4)nc(-c4ccccc4)n3)c2)cc1 [KKL-1682] | 0 |
| Cc1ccc2[nH]c(C3CCCNC3)c(-c3ccncc3)c2c1 (stereo not shown) [KKL-1820] | 14 |
| Cc1ccc(NC(=O)C(Cl)Cl)cc1[N+](=O)[O-] [KKL-1373] | 4 |
| O=C(CSc1ccccc1)Nc1ccc(-c2nc3ccccc3c(=O)o2)cc1 [KKL-0595] | 1 |
| CCC(C)NCCCOc1ccc(Cl)c2ccccc12 (stereo not shown) [KKL-1428] | 0 |

| Structure (SMILES) | % activation [%] |
| --- | --- |
| O=C(Nc1ccc(F)cc1)NC1CCCCCCC1 [KKL-1335] | 0 |
| O=C(NCCCn1ccnc1)c1cccnc1Nc1cccc(C(F)(F)F)c1 [KKL-0554] | 15 |
| Clc1ccc(Nc2nc(-c3ccccn3)cs2)nc1 [KKL-1793] | 0 |
| CCCCCCn1c(=O)c(C(=O)Nc2nc(CC(=O)OCC)cs2)c(O)c2ccccc21 [KKL-0986] | 0 |
| Cc1ccc(C2(O)CCN(CCNC(=O)c3oc4ccccc4c3C)CC2)cc1 [KKL-0340] | 1 |
| Cc1ccc(NCCC(=O)c2ccc([N+](=O)[O-])cc2)cc1C [KKL-0401] | 14 |
| O=[N+]([O-])c1cccc(NC(S)=Nc2ccc(Cl)c(C(F)(F)F)c2)c1 [KKL-1319] | 0 |
| O=[N+]([O-])c1cc(O)c2ncccc2c1 [KKL-0003] | 46 |
| CCCOC(=O)CSc1nnc(-c2cc(OC)c(OC)c(OC)c2)o1 [KKL-1095] | 0 |
| CN1CCN(c2cc(-c3ccncc3)nc(-c3ccccc3)n2)CC1 [KKL-1795] | 237 |
| CCCc1cc2c(=O)c(-c3ccc4c(c3)OCCCO4)coc2cc1OCC(=O)OCC [KKL-1419] | 0 |
| COc1ccc(C(=O)Oc2cccc3cccnc23)cc1[N+](=O)[O-] [KKL-1648] | 0 |
| COc1ccc(C(C)(C)C)cc1N=C(S)Nc1ccc(Cl)c(Cl)c1 [KKL-1535] | 0 |
| Cc1ccc(C(=O)NC[C@H]2C[C@@H]3CCN2C[C@@H]3c2cc(-c3ccc4ccccc4c3)nn2C)cc1 [KKL-0337] | 0 |
| COC(=O)CSc1nc(N)c2c3c(sc2n1)CCCC3 [KKL-0994] | 9 |
| Cc1nc(-c2ccccc2Br)cc([C@H]2CN3CC[C@H]2C[C@@H]3CNC(=O)c2ccc(C(C)(C)C)cc2)n1 [KKL-1598] | 0 |
| COC(=O)COc1ccc2c(=O)c(-c3ccccc3Cl)c(C)oc2c1 [KKL-0748] | 0 |
| O=C(NCc1cc(Cl)cc(Cl)c1)c1c(C(F)(F)F)nc2ccccn12 [KKL-1807] | 0 |
| COc1ccc(O)c(CN2CCCC(N3CCN(c4cccc(C(F)(F)F)c4)CC3)C2)c1 (stereo not shown) [KKL-0660] | 1 |
| O=C(c1ccc(Cl)cc1)c1ccc(CSc2nnc(-c3ccccc3)o2)o1 [KKL-1212] | 0 |
| O=C(c1cnn(C(=O)c2ccco2)c1)c1cc(F)ccc1O [KKL-1685] | 3 |
| O=C(C[n+]1nc(CNc2ccc(Cl)cc2)n2c1CCCCC2)c1ccc(Br)cc1 [KKL-1021] | 9 |
| c1cnc2c(c1)ccc1cccnc12 [KKL-0825] | 8 |
| CN(Cc1ccc(Cl)cc1)C(=O)CCc1nc2ccccc2oc1=O [KKL-1749] | 0 |
